The values below come from PubChem BioAssay.

For assay [1], the target named is ATP-dependent translocase ABCB1 (Homo sapiens) (UniProt P08183). Description: MDR1 (ABCB1) efflux transporter inhibition, cell-based (AID 377). The note with it: MDR1-expressing cells, fluorescent substrate accumulation slope; stronger effect = higher value; concentration not given here.
A short description of assay [2]: polyglutamine-triggered caspase-3 activation inhibitors, cell-based (AID 1583). The note with it: polyglutamine-induced caspase-3 activation, cell assay; stronger effect = higher value;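 tested at 10 µM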.
Assay [3] in a line: suppressors of polyQ aggregation in yeast, 75Q-TubU reporter (AID 1593). The note with it: Yeast 75Q polyglutamine aggregation reporter.
Assay [4] is described as follows: rescue of polyQ-huntingtin neuronal dysfunction in worms, whole organism, C. elegans mechanosensory neurons, N-terminal huntingtin (AID 1599). Particulars: touch response, stronger effect = higher value.
Assay [5] can be described thus: inhibitors of mitochondrial cytochrome c release, biochemical, purified mitochondria (AID 1603).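 Further: mouse liver mitochondria challenged with calcium chloride; signal normalized to the plate average as 100%.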 The note with it: stronger effect = lower value.
Assay [6] can be described thus: inhibitors of polyQ protein aggregation (AID 1604). The note with it: polyglutamine-induced protein aggregation inhibition assay; stronger effect = higher value; tested at 2.5 µM.

Records with an inconclusive call do not appear. For part of these data: Entries with a potency or affinity are not part of this list. Activity calls are given as the source filed them. No stated cut-off is given here; in the data, active means fluorescence slope change above about 50%; inconclusive means mostly about 31% to 49%; inactive means weaker than that.

In general, inhibition refers to the change of the read-out against control, counted positive when it falls.

Sequence of ATP-dependent translocase ABCB1 (Homo sapiens) (P08183 whole entry, looked up): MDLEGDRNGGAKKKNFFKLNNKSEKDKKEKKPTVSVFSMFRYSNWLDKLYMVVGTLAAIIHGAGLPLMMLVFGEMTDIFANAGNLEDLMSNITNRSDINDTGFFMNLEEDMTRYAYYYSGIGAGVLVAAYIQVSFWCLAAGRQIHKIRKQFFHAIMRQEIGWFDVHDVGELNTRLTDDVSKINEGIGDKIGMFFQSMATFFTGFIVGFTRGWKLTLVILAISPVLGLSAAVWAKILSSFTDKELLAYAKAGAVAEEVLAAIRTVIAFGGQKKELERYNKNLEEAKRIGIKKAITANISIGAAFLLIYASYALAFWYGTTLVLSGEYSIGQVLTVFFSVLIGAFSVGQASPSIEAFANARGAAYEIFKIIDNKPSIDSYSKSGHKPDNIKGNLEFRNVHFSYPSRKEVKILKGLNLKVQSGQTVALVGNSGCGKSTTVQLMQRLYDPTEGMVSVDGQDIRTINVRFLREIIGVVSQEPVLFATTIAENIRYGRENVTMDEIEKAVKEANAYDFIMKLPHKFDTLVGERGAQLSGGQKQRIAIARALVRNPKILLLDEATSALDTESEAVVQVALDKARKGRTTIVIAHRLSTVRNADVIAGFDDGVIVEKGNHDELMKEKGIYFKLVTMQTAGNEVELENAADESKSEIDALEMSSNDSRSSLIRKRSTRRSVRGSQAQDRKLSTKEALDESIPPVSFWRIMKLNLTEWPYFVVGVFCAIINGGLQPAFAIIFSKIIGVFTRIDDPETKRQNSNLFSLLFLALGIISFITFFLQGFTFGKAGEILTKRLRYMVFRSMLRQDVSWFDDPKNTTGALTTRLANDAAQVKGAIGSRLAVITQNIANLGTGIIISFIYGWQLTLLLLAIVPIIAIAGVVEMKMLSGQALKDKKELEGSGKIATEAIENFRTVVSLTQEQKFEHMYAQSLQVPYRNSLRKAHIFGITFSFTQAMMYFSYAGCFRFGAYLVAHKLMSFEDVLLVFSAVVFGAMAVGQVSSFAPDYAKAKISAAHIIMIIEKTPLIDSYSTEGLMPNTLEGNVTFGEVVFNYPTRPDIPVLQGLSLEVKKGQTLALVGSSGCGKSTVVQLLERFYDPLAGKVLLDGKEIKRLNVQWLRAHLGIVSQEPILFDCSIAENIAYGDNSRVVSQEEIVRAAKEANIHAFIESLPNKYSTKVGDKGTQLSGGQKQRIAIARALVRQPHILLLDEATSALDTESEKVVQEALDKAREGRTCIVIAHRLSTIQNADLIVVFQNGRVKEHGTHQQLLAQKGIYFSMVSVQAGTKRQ

Regarding `CCCC(C(=O)OCCN(CC)CC)(c1ccccc1)c1ccccc1`, in assay [1], the fluorescence slope change was 180% (active). Besides, the inhibition in assay [2] was -4.65%. This compound also had a score in assay [3] of 1.32. The compound also returned a rescue above control in assay [4] of -2.09. Further, the cytochrome c release ratio in assay [5] was 2.6. Moreover, the inhibition of aggregation in assay [6] was determined as 77%.
As for `CCCCN(CCCC)CCCOC(=O)c1ccc(N)cc1`, in assay [1], the fluorescence slope change is 85.2% (active). Moreover, the inhibition in assay [2] is 5.65%. The compound further returned a score in assay [3] of 1.13. Further, the rescue above control in assay [4] is -6.3. Further, the cytochrome c release ratio in assay [5] was determined as 0.76. Besides, the inhibition of aggregation in assay [6] was 39.2%.
Turning to `Cc1c(NC(C)C)c(=O)n(-c2ccccc2)n1C`, the inhibition in assay [2] stood at 6.61%. This compound came in with a score in assay [3] of 1.54. Besides, the rescue above control in assay [4] was -6.83. Besides, in assay [5], the cytochrome c release ratio worked out at 1.16. The compound further registered an inhibition of aggregation in assay [6] of 13.7%.
On to `Nc1nc2c(c(=O)[nH]1)N(C=O)C(CNc1ccc(C(=O)N[C@@H](CCC(=O)O)C(=O)O)cc1)CN2` (stereo not given in full), for which, in assay [2], the inhibition was found to be 16.8%. In assay [3], the score was 2.89. In assay [4], this compound returned a rescue above control of -4.97. Also, the cytochrome c release ratio in assay [5] is 1.12. The inhibition of aggregation in assay [6] turned out to be 35%.
Taken in the same sequence, the figures for `C[n+]1ccccc1/C=N/O` were 17.5%, 1.27, 6.93, 1.18 and 91.3%.
Regarding `Nc1ccc(S(=O)(=O)Nc2ccccn2)cc1`, in assay [1], the fluorescence slope change is 12.6% (inactive). In addition, the inhibition in assay [2] was -3.18%. Further, the score in assay [3] turned out to be 1.17. Further, the rescue above control in assay [4] was found to be 5.7. Further, the cytochrome c release ratio in assay [5] was found to be 0.88. Also, in assay [6], the inhibition of aggregation came out at 24.2%.
For the compound `CC[C@]12CCCN3CCc4c(n(c5ccccc45)C(=O)C1)[C@@H]32`, in assay [1], the fluorescence slope change was 12.1% (inactive). Moreover, the inhibition in assay [2] stood at 11.5%. The compound further gave a score in assay [3] of 1.49. The rescue above control in assay [4] was 15.2. Moreover, the cytochrome c release ratio in assay [5] was found to be 1.06. The compound further registered an inhibition of aggregation in assay [6] of 76%.
With `CC(=O)N[C@@H](CS)C(=O)O`, in assay [2], the inhibition was -21.7%. This compound also returned a score in assay [3] of 1.46. The compound further came in with a rescue above control in assay [4] of -1.36. For the same compound, in assay [5], the cytochrome c release ratio worked out at 1.05. The same compound came in with an inhibition of aggregation in assay [6] of 79.6%.
As for `NCCCCCC(=O)O`, in assay [2], the inhibition is -5.51%. This compound came in with a score in assay [3] of 1.37. The same compound registered a rescue above control in assay [4] of 1.88. Moreover, in assay [5], the cytochrome c release ratio was 1.36. Also, the inhibition of aggregation in assay [6] was 75.6%.
On the same counts, the results for `NC(Cc1ccc(Cl)cc1)C(=O)O` (stereo not given) are 2.04%, 1.27, 22.3, 0.79 and 83.3%.
Regarding `Nc1ccc(S(=O)(=O)NC(=O)c2ccccc2)cc1`, the fluorescence slope change in assay [1] was 30% (inactive). For the same compound, in assay [2], the inhibition is 20.3%. The compound further gave a score in assay [3] of 1.2. Also, in assay [4], the rescue above control is -4.53. Also, the cytochrome c release ratio in assay [5] was found to be 0.95. This compound had an inhibition of aggregation in assay [6] of 47.9%.
As for `OCc1ccccc1O`, the inhibition in assay [2] was -8.47%. The compound also returned a score in assay [3] of 1.17. The same compound yielded a rescue above control in assay [4] of 12.8. For the same compound, in assay [5], the cytochrome c release ratio stood at 0.81. The compound further had an inhibition of aggregation in assay [6] of 67.8%.
On the same counts, the results for `Nc1nccs1` are 9.3%, 1.44, -9.08, 0.95 and 30.7%.
Taken in the same sequence, the figures for `O=C(O)P(=O)(O)O` were -16.3%, 1.28, 9.34, 0.68 and 30.6%.
As for `Nc1c2c(nc3ccccc13)CCCC2O` (stereo not given), the inhibition in assay [2] came out at 19.1%. This compound showed a score in assay [3] of 1.04. This compound gave a rescue above control in assay [4] of -4.39. Further, the cytochrome c release ratio in assay [5] was 0.96. The inhibition of aggregation in assay [6] stood at 59.1%.
Taken in the same sequence, the figures for `CC/C(=C(/CC)c1ccc(O)cc1)c1ccc(O)cc1` were 48.1%, 0.36, -4.53, 0.65 and 38.5%.
On the same counts, the results for `Cn1c(=O)c2c(ncn2CC(O)CO)n(C)c1=O` (stereo not given) are -0.09%, 1.08, -16.2, 1.19 and 21.9%.
